Source: PubChem BioAssay
Myc binder = binders of human c-Myc, primary screen, biochemical, small molecule microarray, anti-His fluorescence. Myc proto-oncogene protein (Homo sapiens), P01106. His-c-Myc binding. calls only. actives 1.5% (n = 17,000). AID 624141, 2012;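 active = spot fluorescence over background with P-value below 7% in all four replicate spots, showing protein binding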;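 note: score is binary with 100 for all four spots passing and 0 otherwise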
p53 PUMA act = mutant p53 pathway re-activators, primary screen, cell-based, SW480, luciferase, single point, HTS. activation, % at 9.98 µM. actives 1.5% (n = 28,000). SW480 PUMA-promoter luciferase, p53 mutant reactivation; in the data active = activation above about 52%
mut p53 SMM = binders of human mutant p53, primary screen, biochemical, small molecule microarray, anti-GST fluorescence | small molecule microarray binding | calls only | actives 0.4% (n = 17,000);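 active = compounds whose four printed spots each glow above background more than chance allows, each with a p-value under 7%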
NFkB SMM = binders of NF-kB p50 subunit, primary screen, biochemical, small molecule microarray, anti-His fluorescence; actives 1.3% (n = 17,000); calls only; Nuclear factor NF-kappa-B p105 subunit (Homo sapiens), P19838; AID 624139, 2012; anti-His fluorescence binding;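 active = spot fluorescence over background significantly raised, with a chance value under 7% in all four replicate spots of the compound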;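 note: probe protein is his-tagged human p50 processed subunit at 1 µg/ml; raw spot fluorescence signals with no normalization applied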
STAT3 SMM = STAT3 binders, primary screen, biochemical, small molecule microarray, single point, set 2; His-STAT3 binding, anti-His fluorescence; actives 0.2% (n = 17,000); Signal transducer and activator of transcription 3 (Homo sapiens), P40763; calls only;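 active = compounds whose four printed spots each show fluorescence over background unusually high for their array block, chance value under 7%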
Target sequence (P40763 whole entry, looked up): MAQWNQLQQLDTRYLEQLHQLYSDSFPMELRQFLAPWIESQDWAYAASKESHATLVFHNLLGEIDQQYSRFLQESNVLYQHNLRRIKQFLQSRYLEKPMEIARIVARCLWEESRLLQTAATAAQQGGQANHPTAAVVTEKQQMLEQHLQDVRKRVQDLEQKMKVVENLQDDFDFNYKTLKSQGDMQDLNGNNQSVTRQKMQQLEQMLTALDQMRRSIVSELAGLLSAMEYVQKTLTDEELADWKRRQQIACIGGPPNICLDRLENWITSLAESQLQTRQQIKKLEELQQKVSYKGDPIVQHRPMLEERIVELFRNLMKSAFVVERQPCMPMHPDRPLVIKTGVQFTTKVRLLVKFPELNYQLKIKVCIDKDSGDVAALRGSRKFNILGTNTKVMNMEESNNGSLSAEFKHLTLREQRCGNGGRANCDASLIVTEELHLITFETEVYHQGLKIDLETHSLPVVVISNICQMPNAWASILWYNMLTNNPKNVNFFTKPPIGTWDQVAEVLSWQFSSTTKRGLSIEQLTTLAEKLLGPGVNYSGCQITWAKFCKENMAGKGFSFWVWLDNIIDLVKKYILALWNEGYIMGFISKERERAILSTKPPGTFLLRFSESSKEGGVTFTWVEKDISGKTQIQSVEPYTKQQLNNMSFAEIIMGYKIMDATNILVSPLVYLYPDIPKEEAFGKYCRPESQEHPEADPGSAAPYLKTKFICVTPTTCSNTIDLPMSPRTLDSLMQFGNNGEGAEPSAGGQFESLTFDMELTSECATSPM
Starred values were filed as active, the others as inactive; i = inactive; / = no result shown; + = active, no number. In the library only some 2.8% were active in any assay of this set; here they are far more common.

SMILES	Myc binder	p53 PUMA act	mut p53 SMM	NFkB SMM	STAT3 SMM
Cc1nn2c(-c3cccc(NC(=O)CN4CCOCC4)c3)nnc2c2ccccc12	i	53*	i	i	i
C[C@H]1CCCCO[C@@H](CN(C)CC2CCCCC2)[C@@H](C)CN([C@@H](C)CO)C(=O)c2cc(NC(=O)C3CCCCC3)ccc2O1	i	/	i	+	i
C[C@H](CO)N1C[C@H](C)[C@@H](CN(C)CC2CCCCC2)Oc2ccc(NS(=O)(=O)c3ccc(Cl)cc3)cc2CC1=O	i	-2	i	i	i
O=C(CCc1ccc(O)cc1)CC(O)CCc1ccc(O)c(O)c1 (configuration not stated)	i	16	i	i	i
O=S1(=O)NC(=NCCCCO)c2ccccc21	i	1	i	i	i
C[C@H]1CN([C@@H](C)CO)C(=O)Cc2cc(NC(=O)Nc3ccc(F)cc3)ccc2O[C@H]1CN(C)CC1CC1	i	0	i	i	+
CC(C)NC(=O)N(C)C[C@H]1OCCCC[C@@H](C)Oc2ccc(NC(=O)CCC(F)(F)F)cc2C(=O)N([C@H](C)CO)C[C@@H]1C	i	3	i	i	i
C=CCN1C(=O)/C(=C2\SC(N3CCCCC3)=NC2=O)c2ccccc21	/	68*	/	/	/
COc1ccccc1NC(=O)c1c(NC(=O)c2ccco2)sc(C)c1C	i	76*	i	i	i
CCOC(=O)c1c(NC(=O)c2nc3nc(C)cc(C(F)F)n3n2)sc(C)c1C	i	2	i	i	i
COc1ccc(C#Cc2ccc3c(c2)[C@]2(C(=O)N3)[C@H](c3ccc(OCCO)cc3)N3[C@H](c4ccccc4)[C@H](c4ccccc4)OC(=O)[C@H]3[C@@H]2C(=O)Nc2nc3ccccc3s2)cc1	i	/	i	+	i
C[C@@H]1CN([C@@H](C)CO)C(=O)c2cc(NC(=O)CCC(F)(F)F)ccc2O[C@@H](C)CCCCO[C@@H]1CN(C)C(=O)CCC(F)(F)F	+	-7	i	+	i
C[C@@H]1CCCCO[C@H](CN(C)C(=O)Nc2ccc(C(F)(F)F)cc2)[C@@H](C)CN([C@@H](C)CO)C(=O)c2cc(NC(=O)Cc3ccccc3)ccc2O1	i	/	+	+	i
C[C@H]1CCCCO[C@@H](CN(C)S(=O)(=O)c2ccccc2)[C@@H](C)CN([C@@H](C)CO)C(=O)c2cc(N(C)C)ccc2O1	i	-1	i	i	i
C[C@@H]1CCCCO[C@H](CN(C)C(=O)Cc2ccccc2)[C@@H](C)CN([C@H](C)CO)C(=O)c2cc(NC(=O)Nc3ccc(F)cc3)ccc2O1	i	-4	i	i	i
COc1ccc(-n2nnnc2SCC(=O)Nc2ccc(F)cc2)cc1	/	-4	/	/	/
C[C@@H]1CCCCO[C@@H](CN(C)C)[C@H](C)CN([C@@H](C)CO)C(=O)c2cc(NS(C)(=O)=O)ccc2O1	i	4	i	i	i
CCc1cc(C(=O)OC)c(NC(=O)c2cc(-c3cccnc3)nc3ccc(Br)cc23)s1	/	-20	/	/	/
COCCOC(=O)N1C(=O)[C@@]2(c3cc(C#CC4=CCCCC4)ccc31)[C@H](C(=O)N1CCN(c3ncccn3)CC1)[C@H]1C(=O)O[C@H](c3ccccc3)[C@H](c3ccccc3)N1[C@@H]2c1ccccc1OCCO	i	/	i	+	i
COc1c(C=O)c(O)cc2c1C(=O)c1ccccc1C2=O	+	-7	i	i	i
CC(=O)Nc1ccc(Br)cc1-c1nc2ccccc2[nH]c1=O	/	0	/	/	/
Cc1ccc2nc(-c3cccc(Br)c3)cc(C(=O)NCc3cccnc3)c2c1	/	58*	/	/	/
COc1ccc(-c2nc(SCC(=O)Nc3cccc(C(F)(F)F)c3)n[nH]2)cc1	/	-9	/	/	/
COc1ccc(NC(=O)CN(c2ccc(Br)c(C)c2)S(C)(=O)=O)cc1OC	/	-1	/	/	/
CC(C)(C)c1ccc(C(=O)NCCNc2ccccc2[N+](=O)[O-])cc1	/	114*	/	/	/
SMILES	Myc binder	p53 PUMA act	mut p53 SMM	NFkB SMM	STAT3 SMM
CCc1ccc(OCC(=O)Nc2ccccc2C#N)cc1	/	64*	/	/	/
COc1cc2c(cc1OC)CN(C(=O)[C@@H]1[C@H]3C(=O)O[C@H](c4ccccc4)[C@H](c4ccccc4)N3[C@H](c3ccc(OCCO)cc3)[C@@]13C(=O)Nc1ccc(C#CC4(O)CCCCCC4)cc13)CC2	i	/	i	+	i
Cn1nnnc1SCCNCc1cccnc1	/	7	/	/	/
Cc1ccc(-c2cc(C(=O)NCc3ccco3)no2)cc1	/	73*	/	/	/
CN(C)/C=N/C(=S)N1CCOCC1	/	6	/	/	/
CC(C)NC(=O)N(C)C[C@H]1OCCCC[C@H](C)Oc2ccc(NC(=O)c3ccncc3)cc2C(=O)N([C@H](C)CO)C[C@@H]1C	i	3	i	+	i
COc1ccc2sc(SCc3nc(N)nc(Nc4cccc(C)c4C)n3)nc2c1	/	12	/	/	/
Cc1cc(C)c(NC(=O)CSc2nnc(-c3ccc(Br)cc3)o2)c(C)c1	/	1	/	/	/
COC(=O)c1ccccc1NC(=O)COc1ccc(C(C)(C)C)cc1Br	/	4	/	/	/
COc1ccc(NC(=O)COc2ccccc2Cl)c([N+](=O)[O-])c1	/	84*	/	/	/
COc1ccc(S(=O)(=O)N2CCC(C(=O)Nc3ccc(NC(C)=O)cc3)CC2)cc1OC	/	-8	/	/	/
O=C(Nc1ccccc1C(=O)OCc1cccc(C(=O)c2ccccc2)c1)c1ccccc1	/	6	/	/	/
O=C(COc1ccc2ccccc2c1Br)Nc1cccnc1	/	80*	/	/	/
CC1OC(OC2C(OC3C(O[C@H]4CC[C@@]5(C)C(CC[C@]6(C)C5CC=C5C7CC(C)(C)CC(O)[C@]7(C)CC[C@]56C)C4(C)C)OC(C(=O)O)C(O)C3O)OCC(O)C2O)C(O)C(O)C1O (some centres not stated)	+	13	i	+	i
COc1cc(C)c2c(=O)cc(-c3ccccc3)oc2c1	i	85*	i	i	i
C[C@@H]1CC[C@]2(C(=O)O)CC[C@]3(C)C(=CCC4[C@@]5(C)C[C@@H](O)[C@@H](O)C(C)(C)C5CC[C@]43C)C2[C@]1(C)O (some centres not stated)	i	7	i	i	i
Cc1ccc(Nc2nc(N)nc(CN3CCN(C(c4ccccc4)c4ccccc4)CC3)n2)cc1	/	-3	/	/	/
COc1ccc(OC)c(NC(=O)Nc2cccc(Cn3cccn3)c2)c1	/	12	/	/	/
Cc1ccc2nc(-c3ccc(C)c(NC(=O)COc4ccc([N+](=O)[O-])cc4)c3)oc2c1	/	91*	/	/	/
Cc1noc(C)c1NC(=O)Nc1ccc2c(c1)C(=O)N([C@H](C)CO)C[C@@H](C)[C@@H](CN(C)C(=O)C1CCCCC1)OCCCC[C@H](C)O2	i	14	i	i	i
COc1cc(OC)cc(-c2nnc(SCC(=O)Nc3ccccc3)o2)c1	i	102*	i	i	i
